# Compounds with a hit are over-represented: about 1.9% of the library has one in this group of screens.
# BCLXL inh = inhibitors of human Bcl-xL, primary screen, biochemical, fluorescence polarization, HTS. AID 2129, 2009. inhibition, % at 10.9 µM. Bcl-2-like protein 1 (Homo sapiens), Q07817. 320,000 compounds, 0.7% hits. GST-Bcl-xL / FITC-Bim BH3 peptide fluorescence polarization;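 active = inhibition above the mean of all tested compounds plus 3 SD, cutoff set per campaign, cut at about 30% in these data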;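 note: 0% = DMSO wells and 100% = unlabeled Bim-BH3 peptide competitor; inhibitors lower millipolarization by displacing the labeled peptide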
# LANA-H2B inh = blockers of LANA interaction with H2A/H2B – biochemical, FP readout, HTS, primary screen | Protein LANA1 (Human herpesvirus 8 type P (isolate GK18)), Q9QR71 | cell-free LANA-H2A/H2B peptide, fluorescence polarization | inhibition, % (no concentration beside the values) | 320,000 compounds, 0.6% hits; in the data active = inhibition mostly above about 10%, no sharp cut-off; inactive = mostly below about 6.7%
# MCL1-BIM inh = inhibitors of MCL1 binding to BIM-BH3, primary screen, biochemical, fluorescence polarization; Induced myeloid leukemia cell differentiation protein Mcl-1 (Homo sapiens), Q07820; GST-MCL1 / FITC-Bim-BH3 fluorescence polarization; inhibition, % at 10.9 µM; 320,000 compounds, 0.68% hits;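 active = inhibition above the mean inhibition of all tested compounds plus 3 SD, set per campaign, cut at about 40% in these data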;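 note: 0% = DMSO wells and 100% = unlabeled Bim-BH3 peptide control; higher means more loss of mP so more displacement of Bim peptide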
# MEX-5 binding = MEX-5 zinc finger RNA-binding disruptors – biochemical, C. elegans, fluorescence polarization, MLPCN library, primary screen. AID 1832, 2009. activity score (negative = inhibition of binding), % at 10 µM. MEX-5/FITC-TCR2 RNA binding; active compounds read low. 300,000 compounds, 0.38% hits. Zinc finger protein mex-5 (Caenorhabditis elegans), Q9XUB2;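 active = inhibition past about -25% in most replicates, and total fluorescence under double the plate's negative control median, limit read from the data; inconclusive = replicates evenly split on the limit, or fluorescence at least double controls; inactive = too little inhibition in most replicates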;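 note: 0% = DMSO and -100% = 5 µM competing unlabeled TCR2 RNA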
# GLD-1 RNA inh = GLD-1/TGE RNA complex disruptors, primary screen, biochemical, fluorescence polarization; inhibition, % at 5.96 µM; 320,000 compounds, 0.44% hits; AID 2280, 2010; purified GLD-1 + fluorescein TGE RNA;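 active = percent inhibition above a per-plate cutoff, the plate mean of test compounds plus 3 SD, cut at about 30% in these data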;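 note: 0% = DMSO wells with GLD-1 and probe and 100% = wells lacking GLD-1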
# Target sequence (Q17339 whole entry, looked up): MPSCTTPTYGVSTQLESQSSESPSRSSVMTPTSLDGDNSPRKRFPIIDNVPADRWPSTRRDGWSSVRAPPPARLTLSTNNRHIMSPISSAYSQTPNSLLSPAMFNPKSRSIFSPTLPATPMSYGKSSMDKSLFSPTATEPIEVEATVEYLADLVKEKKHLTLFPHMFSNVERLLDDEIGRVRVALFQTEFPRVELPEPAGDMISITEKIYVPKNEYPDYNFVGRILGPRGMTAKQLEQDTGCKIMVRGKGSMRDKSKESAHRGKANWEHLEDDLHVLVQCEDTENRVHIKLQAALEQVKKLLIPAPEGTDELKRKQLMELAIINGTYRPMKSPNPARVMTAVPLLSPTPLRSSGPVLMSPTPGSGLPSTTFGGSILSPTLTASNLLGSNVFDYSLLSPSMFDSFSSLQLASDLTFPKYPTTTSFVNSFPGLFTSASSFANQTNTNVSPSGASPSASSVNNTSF
# Yeast superoxide = reduction of superoxide in aged yeast, primary screen, HTS | 330,000 compounds, 0.18% hits | superoxide response (% of plate mean), % at 10 µM | S. cerevisiae aged cells, superoxide DHE fluorescence; active compounds read low;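 active = superoxide response under a set limit, about three screen SD below normal, cut at about 65% in these data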;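 note: yeast aged for seven days with compound at 30 °C before DHE staining; 100% = average MFI of all compound-treated wells on the plate with controls excluded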
# Bcl-xL conf = Bcl-xL inhibitors blocking Bim BH3 binding, confirmation, counter-screen for MCL1 inhibitor project, biochemical, fluorescence polarization. shares compounds with MCL1-BIM inh. GST-Bcl-xL / FITC-Bim BH3 peptide FP binding. inhibition, % at 10.9 µM. 1,700 compounds, 54% hits;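 active = inhibition above a cutoff equal to the mean inhibition of all tested compounds plus 3 SD, cut at about 30% in these data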;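 note: 0% = DMSO wells and 100% = unlabeled Bim BH3 control peptide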
# MCL1 BIM confirm = inhibitors of MCL1 binding to BIM-BH3, confirmation, biochemical, fluorescence polarization, triplicate; shares compounds with MCL1-BIM inh; GST-MCL1 / FITC-Bim-BH3 fluorescence polarization; inhibition, % at 10.9 µM; 1,700 compounds, 61% hits;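 active = inhibition above the average of all tested compounds plus 3 SD, cut at about 40% in these data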;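 note: 0% = DMSO wells and 100% = unlabeled Bim-BH3 control peptide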
# Numbers without * were called inactive; u = inconclusive; x = no result given; + = active, no number.
SMILES,BCLXL inh,LANA-H2B inh,MCL1-BIM inh,MEX-5 binding,GLD-1 RNA inh,Yeast superoxide,Bcl-xL conf,MCL1 BIM confirm
Clc1cccc2sc(N3CCCCC3)nc12,69*,-4,58*,-2,19,100,2,6
Nc1c(C(=O)NC2CC2)c2nc3ccccc3nc2n1-c1ccc2c(c1)OCO2,42*,-1,61*,-7,27,89,35*,42*
COc1cccc(NC(=O)CN(C)C(=O)CCNS(=O)(=O)c2ccc(C)cc2)c1,1,1,3,x,10,100,x,x
Cc1ccc(CSc2ccc(C(=O)N3CCOCC3)cc2[N+](=O)[O-])cc1,5,2,49*,3,-7,99,8,-1
N#CCc1ccccc1C(=O)OCC(=O)N(Cc1ccccc1)Cc1ccccc1,4,-1,2,x,1,85,x,x
Cc1ccc2[nH]c3c(c2c1)CN(C(=O)CN1CC(C)OC(C)C1)CC3 (stereo unspecified),61*,-18,62*,x,-1,117,51*,60*
Cc1c2ccccc2nc2ccccc12,-2,-1,-1,0,-9,80,x,x
O=C(O)c1ccccc1/C=N/NC(=O)c1cc(-c2ccco2)nc2ccccc12,25,3,64*,-16,3,123,42*,91*
COc1ccc(NC(=O)/C=C/c2cccc(F)c2)cn1,75*,9,75*,-9,47*,103,54*,68*
CC(=O)Nc1ccc2cc3ccc(NC(C)=O)cc3nc2c1,60*,0,63*,-36*,-3,87,156*,195*
CCOc1ccc(NS(=O)(=O)c2ccc(C(=O)NCC(c3ccc(OC)cc3)N3CCCC3)cc2)cc1 (stereo unspecified),-4,-2,-6,3,0,83,x,x
CC1(O)C(=O)C=C2C=C(c3ccc(C#N)cc3)OC=C2C1=O (stereo unspecified),8,-1,47*,1,8,108,13,40*
COc1ccc(Cl)cc1S(=O)(=O)N1CCC(C(=O)NC2CC2)CC1,1,-4,0,3,4,107,x,x
O=C(CSc1ccccn1)Nc1ccc2c(c1)C(=O)c1ccccc1C2=O,14,3,55*,-2,4,131,29,60*
CC1CCCCC1NC(=O)c1cc(S(=O)(=O)N2CCOCC2)ccc1Cl (stereo unspecified),x,-1,x,x,-6,108,x,x
CN(C)C(=O)c1ccc(-n2cnc3ccccc3c2=O)cc1,-2,-1,0,0,1,94,x,x
CC1CCN(c2ccc3c(c2)S(=O)(=O)c2cccc(C(=O)NCc4cccc(F)c4)c2C3=O)CC1,27,1,68*,x,162*,97,-28,-52
O=C(c1nc2ccc(Cl)cn2c1CN1CCC[C@H]1CO)N1CCCCCCC1,61*,5,66*,-23,26,94,55*,69*
O=C(O)c1cccc(CN2C(=O)c3ccccc3C2=O)c1,4,-4,-3,0,-5,123,x,x
CC1(C)CCN2CCC(C)(C)c3c(O)ccc1c32,141*,7,170*,-15,77*,101,29,25
O=C(CCN1C(=O)/C(=C/c2ccco2)SC1=S)Nc1ccc(C(=O)O)c(O)c1,25,7,65*,-20,-5,97,32*,54*
COCCCNC(=O)/C(C#N)=C/c1ccc(OCC(=O)O)c(OC)c1,16,1,57*,-10,7,96,20,33
COc1ccc(C2(C)NC(=O)NC2=O)cc1OC (stereo unspecified),6,5,1,2,2,100,x,x
CCN1C=CC2=C(C#N)C(N)C(C#N)(C#N)C(c3ccccc3C(F)(F)F)C2C1 (stereo unspecified),106*,10,110*,-32*,76*,103,50*,64*
CC1(c2ccc3noc(-c4ccc(F)cc4)c3c2)OCCO1,74*,2,83*,-7,89*,104,78*,111*
SMILES,BCLXL inh,LANA-H2B inh,MCL1-BIM inh,MEX-5 binding,GLD-1 RNA inh,Yeast superoxide,Bcl-xL conf,MCL1 BIM confirm
O=C(COC(=O)c1n[nH]c2ccccc12)NCCc1ccccc1,x,-2,x,x,-2,104,x,x
COc1ccc2ccc3c(c2c1)N=C[C@]1(O3)N(C)c2ccccc2C1(C)C,40*,0,57*,2,5,107,39*,39
O=C(COC(=O)CN1CCSC1=O)Nc1ccc(F)cc1Cl,x,-2,x,x,-3,78,x,x
CCc1ccc(NC(=O)N(CCN2CCOCC2)Cc2ccc3c(c2)CCCN3CC)cc1,24,-1,23,-5,1,115,x,x
Cc1ccc(C(=O)N/C(=C\c2ccc(-c3ccccc3[N+](=O)[O-])o2)C(=O)NCCN(C)C)cc1,56*,-48,66*,-10,23,96,7,2
CC(=O)[C@@H]1[C@@H](C(=O)c2ccccc2)[C@]2(C(=O)Nc3ccccc32)[C@H]2C=Cc3cc(F)ccc3N12,20,-5,15,1,6,111,x,x
COc1ccccc1NS(=O)(=O)c1ccc(N/N=C/c2ccccc2OCC(=O)O)c([N+](=O)[O-])c1,136*,2,141*,2,94*,88,184*,+
Cc1ccccc1-c1nnc(SC(C)C(=O)NC2CCCC2)o1 (stereo unspecified),-4,6,-3,x,2,112,x,x

# Screening results: PubChem BioAssay, several laboratories
